The values below come from PubChem BioAssay (NCATS).

“And” between values parts separate entries of the source, which are not always exact repeats. Equal values may be shown once. Results filed as inconclusive are left out. The source made the active and inactive calls. Unless noted, calls come from the whole dose curve; as a rule, active = well fitted curve in the direction sought with a large enough effect; inconclusive = small, poorly fitted or top-dose-only effect, or another doubt; inactive = no such curve, though single readings can be large; an effect the other way counts as inactive or inconclusive.

Assay [1] is described as follows: Validation of Assay for Modulators of Lamin A Splicing (AID 1459; active = well fitted curve in the direction sought with a large enough effect in the signal ratio; the % refers to the signal ratio;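 note: cells exposed to compound for two days before reading; 0% is about no effect; ratio rise marks activators and ratio drop marks inhibitors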). To be noted: Lamin A splicing dual RFP/GFP fluorescence reporter; series mostly up to 9.22 µM. Put shortly:
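Splicing correction is reported by an EGFP-containing lamin A minigene in stably transfected S3 HeLa cells, while DsRed2 controls for viability and nonspecific signal. Cells are exposed to compounds for 48 hrs before the GFP over RFP ratio is taken.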

Assay [2] is described as follows: qHTS Assay for Lipid Storage Modulators (AID 1519; calls by dose curve; for activity change, negative = inhibition: % is set by controls: 0 for no effect and ±100 for the full control effect). To be noted: Drosophila S3 cells, BODIPY lipid droplet/cell ratio, laser cytometry, cells loaded with oleic acid. In short, it runs like this:
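Cells seeded at 5,000 per well were treated with compounds over a concentration series and loaded with oleic acid (400 uM, as added). Lipid droplet fluorescence (488 nm excitation, 500-530 nm channel) was read by laser-scanning cytometry and normalized to 20 uM Triacsin C.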

Assay [3] deals with DNA repair nuclease/redox regulator APEX1 (Homo sapiens) (UniProt P27695). The assay is described as follows: qHTS Validation Assay for Inhibitors of the Human Apurinic/apyrimidinic Endonuclease 1 (APE1) (AID 1705;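 note: TAMRA fluorescence gain over two minutes as APE1 cuts a quenched THF abasic duplex; % is set by controls: 0 for no effect and ±100 for the full control effect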). To be noted: purified APE1 endonuclease activity, fluorescence, titration; series mostly up to 57.1 µM. In short, it runs like this:
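Endonuclease activity of human APE1 is followed as dequenching when the enzyme incises a tetrahydrofuran abasic site in a short duplex labelled 5'-TAMRA/3'-BHQ-2 (50 nM final), after 15 min enzyme–compound preincubation at room temperature.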

A short description of assay [4]: Counterscreen for APE1 Inhibitors: Fluorescent Dye Displacement Validation Assay (AID 1707).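 Note: plate controls were ThO with dsDNA and no compound for no effect and ThO without dsDNA for full effect.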 To be noted: fluorescent dye displacement from DNA; series mostly up to 57.1 µM. Put shortly:
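Reaction mixture of 250 nM Thiazole Orange and 50 nM double-stranded abasic-site DNA was dispensed, compounds were pin-transferred, and fluorescence was read at endpoint (480 nm ex, 540 nm em). Reduced fluorescence indicated dye displacement by DNA binding.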
A general note: Counterscreens check selectivity or assay interference.

Assay [5] can be described thus: qHTS for differential inhibitors of proliferation of Plasmodium falciparum line GB4 (AID 1816).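 Note: potency is the fitted concentration of half-maximal effect; parasite growth measured after 72 h incubation.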 The conditions noted are these: Potency: Plasmodium falciparum GB4 proliferation inhibition; series mostly up to 28.7 µM.
Assay [6] in a line: qHTS for differential inhibitors of proliferation of Plasmodium falciparum line 3D7 (AID 1876). Note: potency is the fitted concentration of half-maximal effect. The conditions noted are these: P. falciparum 3D7 proliferation inhibition; series mostly up to 28.7 µM. A general note: Quantitative high-throughput screening tests each substance at several concentrations.
A short description of assay [7]: qHTS for differential inhibitors of proliferation of Plasmodium falciparum line D10 (AID 1877).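 Note: potency is the fitted concentration of half-maximal effect; parasites grown with compound for 72 h before DNA staining.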 The conditions noted are these: series mostly up to 28.7 µM.
Assay [8] is described as follows: qHTS for differential inhibitors of proliferation of Plasmodium falciparum line HB3 (AID 1886).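 Note: potency is the fitted concentration of half-maximal effect; parasites grown with compound for 72 h before SYBR Green readout.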 To be noted: Potency: Plasmodium falciparum HB3 proliferation inhibition; series mostly up to 28.7 µM.
Assay [9] deals with ATP-dependent DNA helicase Q1 (Homo sapiens) (UniProt P46063). Put plainly: qHTS Validation Assay for Inhibitors of RecQ-Like Dna Helicase 1 (RECQ1) (AID 2353).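 Note: plate controls were DMSO vehicle for no effect and enzyme-free control for full effect.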 To be noted: recombinant RECQ1 helicase DNA unwinding assay; series mostly up to 25.6 µM. Put shortly:
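RECQ1T1 50 nM; forked duplex (20 bp + 30-nt ss tails) 200 nM, ATP 2 mM final; pH 8.0, 2 mM MgCl2, 2.5 ug/ml poly(dI-dC); 15 min compound preincubation; discontinuous kinetic read over 2 h at RT.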

The nature of assay [10]: Validation screen for small molecules that induce DNA re-replication in MCF 10A normal breast cells (AID 463097). Note: 0% is about no effect; nearly all actives have a fitted effect of over 60% in size. The conditions noted are these: MCF 10A cells, DNA re-replication phenotype imaging; series mostly up to 46.1 µM. In short, it runs like this: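 DNA re-replication was detected as a rise in nuclei with elevated Hoechst fluorescence after a 48 hr compound exposure of MCF 10A cells at 37 C.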

Assay [11] in a line: Quantitative high throughput screen for delayed death inhibitors of the malarial parasite plastid, 96 hour incubation (AID 488745). Note: potency is the fitted concentration of half-maximal effect; nearly all actives have a fitted effect of over 70% in size. To be noted: Plasmodium falciparum growth; series mostly up to 28.7 µM. Put shortly: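 Readout is firefly luciferase luminescence from an integrated reporter in P. falciparum; lower signal marks inhibited growth. Cultures at 2% hematocrit and 0.1% parasitemia were treated with compound across two generations (96 h, 37 C, 5% CO2).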

Assay [12] deals with Transient receptor potential cation channel subfamily V member 1 (Homo sapiens) (UniProt Q8NER1). The assay is described as follows: HTS Assay for Compounds that Act as Enhancers of the Vanilloid Receptor 1 (AID 488979). Note: 0% is about no effect. The conditions noted are these: TRPV1-expressing cells, enhancer of channel activity, stimulated with capsaicin at EC20; series mostly up to 41.7 µM. In short, it runs like this: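 TRPV1-expressing cells loaded with Fluo-8 calcium dye; compounds added and calcium influx read kinetically for 3 min (agonist phase), then capsaicin at EC20 added and read 2 min more for enhancement. Fluorescence ex 480/em 520 nm.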

In assay [13] the target is Thyrotropin receptor (Homo sapiens) (UniProt P16473). Put plainly: qHTS Assay for Antagonists of the Thyroid Stimulating Hormone Receptor (AID 488980). Note: 0% is about no effect. The conditions noted are these: TSHR-expressing cells, cAMP antagonist read-out; series mostly up to 57.5 µM. Put shortly:
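Cells expressing human TSHR (HEK293) are dispensed in HBSS/HEPES containing 70 uM RO 20-1724, compound is added, then TSH at EC80 (4 nM final). Antibody in lysis buffer follows, 30 minutes at room temperature before HTRF detection.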

Assay [14] concerns the target Thyrotropin-releasing hormone receptor (Homo sapiens) (UniProt P34981). The assay is described as follows: qHTS for Small Molecule Agonists and Allosteric Enhancers of Human TRH Receptor: Validation Screen for Agonists (AID 493127;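 active = calcium activation more than 3 SD above the typical response in the agonist read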;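 note: intracellular calcium rise by fluo-8 fluorescence before TRH EC20 addition; 0% is about no effect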). The conditions noted are these: TRH receptor agonist cell assay; at 2 µM; stronger effect = higher value. Put shortly: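 Compounds are added by online pintool to dye-loaded TRHR cells while fluorescence is recorded every second. A rise in calcium signal during the agonist read marks activation; a later 10 nM TRH addition (EC20) serves the separate enhancer mode.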

The target in assay [15] is Galactokinase (Homo sapiens) (UniProt P51570). The assay is described as follows: qHTS Validation Assay for Inhibitors of Human Galactokinase (GALK) (AID 493189). Note: 0% is about no effect. To be noted: purified human GALK enzyme activity, qHTS 7-point titration; series mostly up to 57.5 µM. In short, it runs like this: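 Compounds were pin-transferred into ATP buffer, then GALK-galactose mix was added (final 5 nM enzyme, 100 uM galactose, 35 uM ATP). After 1 h at room temperature, remaining ATP was measured luminescently.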

A short description of assay [16]: Validation screen for small molecules that induce DNA re-replication in SW480 colon adenocarcinoma cells (AID 504364). Note: 0% is about no effect. The conditions noted are these: DNA re-replication phenotype (high-content imaging); series mostly up to 46.1 µM. In short, it runs like this: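 Image-based qHTS: compounds were incubated with SW480 cells for 48 hr, nuclei stained with Hoechst, and per-nucleus fluorescence intensity scanned to flag cells with excess DNA content.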

Assay [17] can be described thus: Quantitative high throughput screen for delayed death inhibitors of the malarial parasite plastid, 48 hour incubation (AID 488752). Note: potency is the fitted concentration of half-maximal effect; nearly all actives have a fitted effect of over 65% in size. The conditions noted are these: Plasmodium falciparum growth; series mostly up to 28.7 µM. Put shortly: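 First, compound was pinned into RPMI 1640 medium containing 0.5% Albumax. Next, reporter-parasite-infected erythrocytes were added to 2% hematocrit and 0.1% parasitemia. After 48 h at 37 C under 5% CO2, luciferase detection reagent was added and luminescence read.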

Sequence of Thyrotropin-releasing hormone receptor (Homo sapiens) (P34981 whole entry, looked up): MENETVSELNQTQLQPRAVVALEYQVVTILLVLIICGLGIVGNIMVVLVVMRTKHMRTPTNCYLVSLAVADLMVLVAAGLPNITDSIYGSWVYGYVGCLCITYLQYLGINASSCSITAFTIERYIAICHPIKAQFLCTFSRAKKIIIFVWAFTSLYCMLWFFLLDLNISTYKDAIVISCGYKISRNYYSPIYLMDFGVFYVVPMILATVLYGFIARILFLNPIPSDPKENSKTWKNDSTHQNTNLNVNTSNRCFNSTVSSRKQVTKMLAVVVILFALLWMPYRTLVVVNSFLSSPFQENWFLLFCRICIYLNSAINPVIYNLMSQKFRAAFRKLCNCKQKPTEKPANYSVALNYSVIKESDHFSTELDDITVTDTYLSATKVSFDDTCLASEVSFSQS
Sequence of DNA repair nuclease/redox regulator APEX1 (Homo sapiens) (P27695 whole entry, looked up): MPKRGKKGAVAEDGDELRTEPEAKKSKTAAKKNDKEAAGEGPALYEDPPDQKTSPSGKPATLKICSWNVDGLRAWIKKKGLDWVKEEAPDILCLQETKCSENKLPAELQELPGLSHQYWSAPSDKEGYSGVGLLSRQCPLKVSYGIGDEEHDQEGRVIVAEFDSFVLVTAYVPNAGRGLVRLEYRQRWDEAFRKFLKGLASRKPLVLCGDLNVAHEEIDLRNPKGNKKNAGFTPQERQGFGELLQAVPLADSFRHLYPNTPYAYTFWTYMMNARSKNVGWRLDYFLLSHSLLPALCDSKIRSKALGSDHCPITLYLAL
Sequence of ATP-dependent DNA helicase Q1 (Homo sapiens) (P46063 whole entry, looked up): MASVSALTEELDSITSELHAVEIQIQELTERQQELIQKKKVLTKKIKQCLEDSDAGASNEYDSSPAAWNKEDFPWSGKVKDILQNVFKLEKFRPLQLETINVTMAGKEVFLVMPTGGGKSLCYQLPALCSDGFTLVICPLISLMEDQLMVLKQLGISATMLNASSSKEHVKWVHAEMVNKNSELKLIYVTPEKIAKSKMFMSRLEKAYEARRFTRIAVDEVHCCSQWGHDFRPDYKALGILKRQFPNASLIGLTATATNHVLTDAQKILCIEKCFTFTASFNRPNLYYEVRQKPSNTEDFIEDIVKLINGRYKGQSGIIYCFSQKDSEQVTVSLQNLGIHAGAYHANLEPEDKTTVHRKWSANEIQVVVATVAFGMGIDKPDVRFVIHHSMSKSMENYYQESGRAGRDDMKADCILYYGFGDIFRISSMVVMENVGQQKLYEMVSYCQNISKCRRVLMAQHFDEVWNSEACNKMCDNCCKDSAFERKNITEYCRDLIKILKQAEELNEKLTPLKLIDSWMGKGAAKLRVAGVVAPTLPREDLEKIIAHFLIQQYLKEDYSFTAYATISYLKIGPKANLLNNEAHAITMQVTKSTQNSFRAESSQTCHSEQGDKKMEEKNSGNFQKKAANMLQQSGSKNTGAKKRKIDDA
Sequence of Galactokinase (Homo sapiens) (P51570 whole entry, looked up): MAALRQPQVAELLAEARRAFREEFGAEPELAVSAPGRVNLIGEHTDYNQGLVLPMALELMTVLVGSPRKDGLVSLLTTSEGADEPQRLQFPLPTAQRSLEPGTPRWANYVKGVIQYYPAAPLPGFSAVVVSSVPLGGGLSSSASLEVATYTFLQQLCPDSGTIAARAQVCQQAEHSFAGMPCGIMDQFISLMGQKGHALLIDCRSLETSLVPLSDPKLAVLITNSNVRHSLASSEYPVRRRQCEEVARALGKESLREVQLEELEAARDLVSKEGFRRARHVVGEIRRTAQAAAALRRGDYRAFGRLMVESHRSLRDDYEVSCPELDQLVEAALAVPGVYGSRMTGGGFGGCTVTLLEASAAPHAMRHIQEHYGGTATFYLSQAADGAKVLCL
Sequence of Thyrotropin receptor (Homo sapiens) (P16473 whole entry, looked up): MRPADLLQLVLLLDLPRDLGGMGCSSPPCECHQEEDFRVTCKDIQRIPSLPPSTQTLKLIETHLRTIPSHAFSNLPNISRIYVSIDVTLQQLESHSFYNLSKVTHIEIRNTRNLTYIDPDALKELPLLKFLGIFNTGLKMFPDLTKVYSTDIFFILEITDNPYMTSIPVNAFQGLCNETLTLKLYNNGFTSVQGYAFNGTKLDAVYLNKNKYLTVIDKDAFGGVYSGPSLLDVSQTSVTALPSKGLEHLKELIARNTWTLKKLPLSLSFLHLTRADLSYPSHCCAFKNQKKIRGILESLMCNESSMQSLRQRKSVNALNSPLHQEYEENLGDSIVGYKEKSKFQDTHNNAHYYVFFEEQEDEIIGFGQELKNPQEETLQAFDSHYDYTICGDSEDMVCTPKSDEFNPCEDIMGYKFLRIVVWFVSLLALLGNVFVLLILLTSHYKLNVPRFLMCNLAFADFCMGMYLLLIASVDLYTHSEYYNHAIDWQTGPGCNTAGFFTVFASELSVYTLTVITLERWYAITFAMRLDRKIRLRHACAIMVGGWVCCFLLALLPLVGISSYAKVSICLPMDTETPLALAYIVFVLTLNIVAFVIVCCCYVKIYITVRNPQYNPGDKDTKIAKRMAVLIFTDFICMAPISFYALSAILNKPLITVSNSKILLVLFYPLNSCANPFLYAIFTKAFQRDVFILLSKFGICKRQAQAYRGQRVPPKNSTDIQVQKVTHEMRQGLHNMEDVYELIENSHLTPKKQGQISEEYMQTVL
Sequence of Transient receptor potential cation channel subfamily V member 1 (Homo sapiens) (Q8NER1 whole entry, looked up): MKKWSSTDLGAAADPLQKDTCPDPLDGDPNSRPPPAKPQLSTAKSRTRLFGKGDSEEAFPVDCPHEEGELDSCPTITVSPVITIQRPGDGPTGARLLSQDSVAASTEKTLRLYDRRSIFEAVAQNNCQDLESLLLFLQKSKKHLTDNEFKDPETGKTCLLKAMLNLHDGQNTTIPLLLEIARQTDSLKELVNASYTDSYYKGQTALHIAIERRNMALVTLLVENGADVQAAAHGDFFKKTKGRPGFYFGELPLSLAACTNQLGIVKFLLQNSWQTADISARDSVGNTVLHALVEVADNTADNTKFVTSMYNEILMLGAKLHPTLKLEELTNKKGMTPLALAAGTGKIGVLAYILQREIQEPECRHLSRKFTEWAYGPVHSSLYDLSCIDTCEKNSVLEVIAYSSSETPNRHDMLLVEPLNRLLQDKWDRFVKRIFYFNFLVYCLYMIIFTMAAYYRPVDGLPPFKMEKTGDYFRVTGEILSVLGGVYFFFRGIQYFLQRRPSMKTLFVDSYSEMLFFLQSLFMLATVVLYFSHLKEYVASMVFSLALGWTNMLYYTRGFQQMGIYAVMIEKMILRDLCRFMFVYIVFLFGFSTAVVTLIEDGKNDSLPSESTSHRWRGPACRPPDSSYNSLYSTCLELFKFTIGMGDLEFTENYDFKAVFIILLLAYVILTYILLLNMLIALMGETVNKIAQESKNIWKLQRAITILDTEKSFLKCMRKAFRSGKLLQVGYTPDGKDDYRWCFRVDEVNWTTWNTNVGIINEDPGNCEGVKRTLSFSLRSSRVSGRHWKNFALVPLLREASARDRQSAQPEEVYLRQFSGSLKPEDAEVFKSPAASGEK

As to `N=C(N)SCCc1cccc(CCSC(=N)N)c1`, the outcome in assay [1], in assay [10], in [12], in assay [13], in assay [15] and in assay [16] was inactive. The activity change, negative = inhibition in assay [2] (at 57.5 µM (top of the series)) was 1.43% (inactive). For the same molecule, the max response is -17.4% in assay [2] (measured here: cell count channel max response) and -13.1% in assay [2] (measured here: lipid channel max response). Besides, the Potency entry in assay [3], in assay [4] and in assay [9] was “inactive” in each case. The Potency is 2.24 µM (active) in assay [5]; 3.16 µM (active) in assay [6]; 10 µM (active) in assay [7]; 8.91 µM (active) in assay [8]; 13.1 µM (active) in [11]. Moreover, the activation in assay [14] was 0.562% (inactive).

On to `CN1CCc2cc(Cl)c(O)cc2C(c2ccccc2)C1` (stereo not drawn), for which the call in [1], in assay [10], in [12], in assay [13], in assay [15] and in assay [16] was inactive. Besides, the Potency result in assay [3], in [4] and in assay [9] was “inactive” in each case. For the same molecule, the Potency is 11.2 µM (active) in assay [5], 11.2 µM (active) in [6], 12.6 µM (active) in [7] and 12.6 µM (active) in assay [8]. Also, in assay [14], the activation is 1.12% (inactive).

On to `C[C@]12C=CC(=O)C=C1CCC1C2=CC[C@]2(C)[C@@H](C(=O)CN3CCN(c4cc(N5CCCC5)nc(N5CCCC5)n4)CC3)CC[C@@H]12` (stereo partly drawn), for which the molecule was called inactive in [1], in assay [13], in assay [15] and in assay [16]. Further, the Potency entry in [3] and in [9] was “inactive” each time. The Potency in [11] and in assay [17] was 13.1 µM (active) throughout. The activation in assay [14] was 1.5% (inactive).

On to `CC(C)(C)[C@]1(O)CCN2CC3c4ccccc4CCc4cccc(c43)[C@@H]2C1` (stereo partly drawn), for which the outcome in [1], in [13], in assay [15] and in [16] was inactive. Besides, the Potency entry in assay [3], in assay [4] and in assay [9] was “inactive” in each case. In addition, the Potency in assay [5] was 6.31 µM (active) and 5.01 µM (active); in [6] it was 6.31 µM (active) and 3.55 µM (active); in assay [7], 12.6 µM (active) and 11.2 µM (active); in [8], 12.6 µM (active) and 6.31 µM (active).

`COC(=O)c1c(-c2cc(OC)c(OC)c(OC)c2)c2ccc(OCc3ccccn3)cc2c(=O)n1-c1ccc(N)cc1`: the molecule was called inactive in [1], in [10], in assay [12], in assay [13], in assay [15] and in [16]. In addition, the Potency result in assay [3], in assay [4] and in assay [9] was “inactive” throughout. Further, the Potency in assay [5] is 2.82 µM (active); in assay [6] it was 3.98 µM (active); in [7] it was 7.08 µM (active); in [8], 2.82 µM (active); in assay [11], 7.38 µM (active); in [17], 9.28 µM (active). In addition, the activation in [14] was -4% (inactive).
